{"source": "PubChem BioAssay AID493114", "about": "(The Scripps Research Institute Molecular Screening Center, 2011)", "note": "Some of the results follow. Active and inactive are the calls of the source.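 The calls were made as follows: active = mean percent activation across triplicates above a set limit taken from the earlier primary procaspase-3 screen; inactive = the rest.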"}
{"molecular_target": "Caspase-3 (Homo sapiens) (UniProt P42574)", "sequence (P42574 whole entry D9A/D28A/D175A)": "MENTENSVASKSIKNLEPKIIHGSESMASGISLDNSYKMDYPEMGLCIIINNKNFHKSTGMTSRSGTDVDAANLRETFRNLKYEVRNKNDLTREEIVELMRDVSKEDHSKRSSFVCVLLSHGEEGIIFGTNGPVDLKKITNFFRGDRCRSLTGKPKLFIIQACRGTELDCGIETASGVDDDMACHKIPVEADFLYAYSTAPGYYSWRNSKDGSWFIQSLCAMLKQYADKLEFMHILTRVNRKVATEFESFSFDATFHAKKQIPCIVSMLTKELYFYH", "test": "procaspase-3 activators, counter-screen for dual procaspase-3/7 activator project, biochemical, absorbance, PC-3 D3A mutant, human (AID 493114);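 also: 0% = DMSO wells and 100% = DMSO wells with 5 µM added PC-3 D3A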", "conditions": "recombinant PC-3 D3A, Ac-DEVD-pNA absorbance 405 nm; at 8.5 µM; hits give high values; 100% = enzyme control; aspartates 9, 28, 175 changed to alanine"}
{"compound": "Fc1ccc(N2N=C(c3cccs3)CC2c2ccco2)c(F)c1", "note": "(stereo not given)", "activation": "-29.1% (inactive)"}
{"compound": "CCCCOC(=O)Cn1c(=O)n(CC(=O)OCCCC)c2cc(C)ccc21", "activation": "2.96% (inactive)"}
{"compound": "CCOC(=O)C1(CCOC)CCN(Cc2cc3ccccc3s2)CC1", "activation": "2.49% (inactive)"}
{"compound": "COc1ccc(/C=N/Nc2nc3ccccc3c(=O)[nH]2)cc1", "activation": "0.42% (inactive)"}
{"compound": "Nc1cccc2c1C(=O)N(Cc1nnc(-c3ccccc3Br)o1)C2=O", "activation": "-28.5% (inactive)"}
{"compound": "CC1(C)Cc2c(C#N)c(SCc3nc4ccccc4[nH]3)nc(N3CCOCC3)c2CO1", "activation": "-28.2% (inactive)"}
{"compound": "O=C1OCCN1C(=O)[C@H]1[C@H](c2ccc(F)cc2)C(c2ccccc2)=NN1c1ccc(Br)cc1", "activation": "-28.8% (inactive)"}
{"compound": "CNS(=O)(=O)c1cccc(C(=O)NC2CCCc3ccccc32)c1", "note": "(stereo not given)", "activation": "2.51% (inactive)"}
{"compound": "COc1ccc(Nc2ncnc3sc(-c4ccccc4)cc23)c(OC)c1", "activation": "-22.7% (inactive)"}
{"compound": "CC(=O)Oc1ccc2c(C)c(CC(C)O)c(=O)oc2c1", "note": "(stereo not given)", "activation": "-29.8% (inactive)"}
{"compound": "CCN(CC)c1ccc2oc(=O)c(C)nc2c1", "activation": "-12.2% (inactive)"}
{"compound": "COc1ccc2sc(-c3ccc(S(C)(=O)=O)cc3)c(C#Cc3cncn3C)c2c1", "activation": "-29.9% (inactive)"}
{"compound": "COc1ccc(-c2onc3ccc(C(C)=O)cc23)cc1", "activation": "-28% (inactive)"}
{"compound": "COc1ccccc1N=Cc1c(O)c2ccccc2oc1=O", "activation": "-28.6% (inactive)"}
{"compound": "COc1ccc(Nc2ncc(C(=O)N3CCN(c4ccccc4OC)CC3)c3ccccc23)cc1", "activation": "0.74% (inactive)"}
